# Results taken from PubChem BioAssay (NCI).
# The panel holds about 79,000 compounds, 15% with a hit somewhere; the sample as a whole holds those more often. Calls of active or inactive are those of the source. No stated cut-off is given here; in the data, active means growth inhibition above about 70%; inactive means the rest.
# Experiment: NCI Yeast Anticancer Drug Screen. Data for the bub3 strain (AID 167)
# Details: S. cerevisiae bub3 mutant strain, at 11.0 µM, active compounds read high
# Outline: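 Growth of a checkpoint-deficient yeast mutant is measured after compound exposure. Values represent inhibition relative to vehicle.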
row,SMILES,growth inhibition
1,CCN(CC)CC[n+]1ccc2c(C)c3[nH]c4ccc(O)cc4c3c(C)c2c1,-5% (inactive)
2,O=[n+]1c2ccc(Cl)cc2n([O-])c2ccc(Cl)cc21,2% (inactive)
3,CCOP(=O)(OCC)C(Cc1ccccc1)N=C(c1ccccc1)c1ccccc1 (stereo not drawn),-41% (inactive)
4,CC[C@@]1(O)C(=O)OCc2c1cc1n(c2=O)Cc2cc3c(N)cccc3nc2-1,-26% (inactive)
5,COC1C=COC2(C)Oc3c(C)c(O)c4c(c3C2=O)/C(=N/C2CCC(O)OC2C)C=C(NC(=O)/C(C)=C\C(=O)C2CC2C(O)C(C)C(O)C(C)C(OC(C)=O)C1C)C4=O (stereo not drawn),-2% (inactive)
6,COc1cc2c(c(OC)c1OC)-c1c(cc3c(c1OC)OCO3)CC(C)C(C)(O)C2OC(=O)c1ccccc1 (stereo not drawn),10% (inactive)
7,O=c1ssc2ncccc12,36% (inactive)
8,O=C1C2C(C(=O)N1c1ccc(OCc3ccccc3)cc1)C1c3ccccc3C2C2CCCCN21 (stereo not drawn),-1% (inactive)
9,COc1ccc(-c2cn(-c3ccc(I)cc3)c3ncnc(N)c23)cc1,-3% (inactive)
10,CCOC(=O)C(NC(=O)c1ccccc1)(N1CCN(c2cc3c(cc2F)c(=O)c(C(=O)O)cn3C2CC2)CC1)C(F)(F)F (stereo not drawn),3% (inactive)
11,C/C(=N\O)C1CC2C=C(C#N)C1N(Cc1ccccc1)C2 (stereo not drawn),-3% (inactive)
12,CC/C(=C(\c1ccccc1)c1ccc(OCCN(C)C)cc1)c1ccccc1,38% (inactive)
13,COc1ccccc1N=NC(C(=O)c1ccccc1)C(=O)c1ccccc1,17% (inactive)
14,CC(O)C(O)C(O)C(/C=N\Nc1ccccc1)=N/Nc1ccccc1 (stereo not drawn),19% (inactive)
15,COc1ccc(/C=C2\SC(=S)N(/C=C/c3nc4ccccc4[nH]c3=O)C2=O)cc1OC,19% (inactive)
16,N#CN=Nc1cc(Cl)c(N=NC#N)cc1Cl,-7% (inactive)
17,Cc1ccc(S(=O)(=O)Oc2cc(Cl)c(Cl)cc2Cl)cc1,3% (inactive)
18,c1ccc2c(c1)Oc1cccc3cccc-2c13,-3% (inactive)
19,O=C(c1ccc(Cl)cc1Cl)C(Cl)Cl,3% (inactive)
20,CC(C)C1=CCC2C(=C1)CCC1C(C)(C(=O)O)CCCC21C (stereo not drawn) (tested in a mixture with another compound),0% (inactive)

row,SMILES,growth inhibition
1,COc1cc(/C=C2\CCc3ccccc3C2=O)cc(OC)c1OC,32% (inactive)
2,CC(=O)[O][Bi]([c]1ccccc1)[c]1ccccc1,56% (inactive)
3,S=C(N/N=C/c1ccccn1)Nc1ccc(Cl)cc1,-2% (inactive)
4,COc1cc(CC2CC(c3ccc4c(c3)OCO4)OC2=O)cc(OC)c1OC (stereo not drawn),43% (inactive)
5,CNC1C(OC2C(OC3C(O)C(O)C(N=C(N)N)C(O)C3N=C(N)N)OC(C)C2(O)CO)OC(CO)C(O)C1O (stereo not drawn),12% (inactive)
6,NNC(=O)CCc1ccc2ccc3ccccc3c2c1,-33% (inactive)
7,Oc1ccc2ccccc2c1C(c1ccc(Cl)cc1)c1c(O)ccc2ccccc12,-1% (inactive)
8,CCCCN(CCCC)CCSc1ccc(Cl)cc1,-7% (inactive)
9,CCC(C)COC(=O)c1ccc(N=Cc2ccc(C=Nc3ccc(C(=O)OCC(C)CC)cc3)cc2)cc1 (stereo not drawn),6% (inactive)
10,CC1(C)C(=O)OC(n2cc(F)c(=O)[nH]c2=O)C1=O (stereo not drawn),19% (inactive)
11,O=[N+]([O-])CC(SCc1ccccc1)c1ccc2c(c1)OCO2 (stereo not drawn),91% (active)
12,COc1cc2c(cc1[N+](=O)[O-])C(=O)C(Br)(Br)CCC2,98% (active)
13,OCC1OC(OCC(O)C(O)C(O)C(/C=N/Nc2ccccc2)=N/Nc2ccccc2)C(O)C(O)C1O (stereo not drawn),10% (inactive)
14,COc1ccc(N=C2C(=O)Nc3ccc(Br)cc32)cc1,-2% (inactive)
15,Cn1c(=O)c2ccccc2c2ccccc21,5% (inactive)
16,CC[n+]1ccc2c(C)c3[nH]c4ccc(O)cc4c3c(C)c2c1,-16% (inactive)
17,CC(=O)ON1C(=O)c2cccc3cccc(c23)C1=O,24% (inactive)
18,COc1ccc2ccc3ccccc3c2c1C=O,-5% (inactive)
19,OC1CCCc2c1cc1ccc3cccc4ccc2c1c34 (stereo not drawn),98% (active)

# Same assay, conditions: S. cerevisiae bub3 mutant strain, at 33.0 µM, active compounds read high
row,SMILES,growth inhibition
1,CCN(CC)CC[n+]1ccc2c(C)c3[nH]c4ccc(O)cc4c3c(C)c2c1,-7% (inactive)
2,O=[n+]1c2ccc(Cl)cc2n([O-])c2ccc(Cl)cc21,9% (inactive)
3,CCOP(=O)(OCC)C(Cc1ccccc1)N=C(c1ccccc1)c1ccccc1 (stereo not drawn),88% (active)
4,CC[C@@]1(O)C(=O)OCc2c1cc1n(c2=O)Cc2cc3c(N)cccc3nc2-1,-7% (inactive)
5,COC1C=COC2(C)Oc3c(C)c(O)c4c(c3C2=O)/C(=N/C2CCC(O)OC2C)C=C(NC(=O)/C(C)=C\C(=O)C2CC2C(O)C(C)C(O)C(C)C(OC(C)=O)C1C)C4=O (stereo not drawn),-5% (inactive)
6,COc1cc2c(c(OC)c1OC)-c1c(cc3c(c1OC)OCO3)CC(C)C(C)(O)C2OC(=O)c1ccccc1 (stereo not drawn),22% (inactive)
7,O=c1ssc2ncccc12,87% (active)
8,O=C1C2C(C(=O)N1c1ccc(OCc3ccccc3)cc1)C1c3ccccc3C2C2CCCCN21 (stereo not drawn),23% (inactive)
9,COc1ccc(-c2cn(-c3ccc(I)cc3)c3ncnc(N)c23)cc1,0% (inactive)
10,CCOC(=O)C(NC(=O)c1ccccc1)(N1CCN(c2cc3c(cc2F)c(=O)c(C(=O)O)cn3C2CC2)CC1)C(F)(F)F (stereo not drawn),-39% (inactive)
11,C/C(=N\O)C1CC2C=C(C#N)C1N(Cc1ccccc1)C2 (stereo not drawn),-2% (inactive)
12,CC/C(=C(\c1ccccc1)c1ccc(OCCN(C)C)cc1)c1ccccc1,98% (active)
13,COc1ccccc1N=NC(C(=O)c1ccccc1)C(=O)c1ccccc1,95% (active)
14,CC(O)C(O)C(O)C(/C=N\Nc1ccccc1)=N/Nc1ccccc1 (stereo not drawn),24% (inactive)
15,COc1ccc(/C=C2\SC(=S)N(/C=C/c3nc4ccccc4[nH]c3=O)C2=O)cc1OC,52% (inactive)
16,N#CN=Nc1cc(Cl)c(N=NC#N)cc1Cl,25% (inactive)
17,Cc1ccc(S(=O)(=O)Oc2cc(Cl)c(Cl)cc2Cl)cc1,-2% (inactive)
18,c1ccc2c(c1)Oc1cccc3cccc-2c13,17% (inactive)
19,O=C(c1ccc(Cl)cc1Cl)C(Cl)Cl,80% (active)
20,CC(C)C1=CCC2C(=C1)CCC1C(C)(C(=O)O)CCCC21C (stereo not drawn) (tested in a mixture with another compound),17% (inactive)

row,SMILES,growth inhibition
1,COc1cc(/C=C2\CCc3ccccc3C2=O)cc(OC)c1OC,76% (active)
2,CC(=O)[O][Bi]([c]1ccccc1)[c]1ccccc1,91% (active)
3,S=C(N/N=C/c1ccccn1)Nc1ccc(Cl)cc1,-3% (inactive)
4,COc1cc(CC2CC(c3ccc4c(c3)OCO4)OC2=O)cc(OC)c1OC (stereo not drawn),58% (inactive)
5,CNC1C(OC2C(OC3C(O)C(O)C(N=C(N)N)C(O)C3N=C(N)N)OC(C)C2(O)CO)OC(CO)C(O)C1O (stereo not drawn),45% (inactive)
6,NNC(=O)CCc1ccc2ccc3ccccc3c2c1,19% (inactive)
7,Oc1ccc2ccccc2c1C(c1ccc(Cl)cc1)c1c(O)ccc2ccccc12,39% (inactive)
8,CCCCN(CCCC)CCSc1ccc(Cl)cc1,3% (inactive)
9,CCC(C)COC(=O)c1ccc(N=Cc2ccc(C=Nc3ccc(C(=O)OCC(C)CC)cc3)cc2)cc1 (stereo not drawn),10% (inactive)
10,CC1(C)C(=O)OC(n2cc(F)c(=O)[nH]c2=O)C1=O (stereo not drawn),37% (inactive)
11,O=[N+]([O-])CC(SCc1ccccc1)c1ccc2c(c1)OCO2 (stereo not drawn),97% (active)
12,COc1cc2c(cc1[N+](=O)[O-])C(=O)C(Br)(Br)CCC2,99% (active)
13,OCC1OC(OCC(O)C(O)C(O)C(/C=N/Nc2ccccc2)=N/Nc2ccccc2)C(O)C(O)C1O (stereo not drawn),12% (inactive)
14,COc1ccc(N=C2C(=O)Nc3ccc(Br)cc32)cc1,2% (inactive)
15,Cn1c(=O)c2ccccc2c2ccccc21,29% (inactive)
16,CC[n+]1ccc2c(C)c3[nH]c4ccc(O)cc4c3c(C)c2c1,3% (inactive)
17,CC(=O)ON1C(=O)c2cccc3cccc(c23)C1=O,91% (active)
18,COc1ccc2ccc3ccccc3c2c1C=O,-2% (inactive)
19,OC1CCCc2c1cc1ccc3cccc4ccc2c1c34 (stereo not drawn),97% (active)
